Shown are actives, neighbours in structure and some others; about 3.6% of the full set was active somewhere.
NTMT1 inhibitor = inhibitors of human N-terminal methyltransferase NTMT1 | Potency, µM (series often up to 114 µM), inactives show at the highest dose activity change, negative = inhibition, hits mostly inhibitors | actives 2.5% (n = 59,000) | AID 1645870 | NTMT1 MTase-Glo SAH luminescence, purified enzyme | Q9BV86;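 further: plate controls were DMSO vehicle for no effect and no enzyme for full effect; nearly all actives have a fitted effect of over 65% in size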
GALC G270D up = raises human GALC G270D mutant activity in cells | actives 0.1% (n = 45,000) | P54803 | 145M-Twi-hGALC-G270D cells, HMU-beta-Gal fluorescence, 48 h | Potency, µM (highest dose often 57.5 µM), most hits filed as activators; further: 0% is about no effect; nearly all actives have a fitted effect of over 65% in size
Target sequence (P54803 whole entry G286D): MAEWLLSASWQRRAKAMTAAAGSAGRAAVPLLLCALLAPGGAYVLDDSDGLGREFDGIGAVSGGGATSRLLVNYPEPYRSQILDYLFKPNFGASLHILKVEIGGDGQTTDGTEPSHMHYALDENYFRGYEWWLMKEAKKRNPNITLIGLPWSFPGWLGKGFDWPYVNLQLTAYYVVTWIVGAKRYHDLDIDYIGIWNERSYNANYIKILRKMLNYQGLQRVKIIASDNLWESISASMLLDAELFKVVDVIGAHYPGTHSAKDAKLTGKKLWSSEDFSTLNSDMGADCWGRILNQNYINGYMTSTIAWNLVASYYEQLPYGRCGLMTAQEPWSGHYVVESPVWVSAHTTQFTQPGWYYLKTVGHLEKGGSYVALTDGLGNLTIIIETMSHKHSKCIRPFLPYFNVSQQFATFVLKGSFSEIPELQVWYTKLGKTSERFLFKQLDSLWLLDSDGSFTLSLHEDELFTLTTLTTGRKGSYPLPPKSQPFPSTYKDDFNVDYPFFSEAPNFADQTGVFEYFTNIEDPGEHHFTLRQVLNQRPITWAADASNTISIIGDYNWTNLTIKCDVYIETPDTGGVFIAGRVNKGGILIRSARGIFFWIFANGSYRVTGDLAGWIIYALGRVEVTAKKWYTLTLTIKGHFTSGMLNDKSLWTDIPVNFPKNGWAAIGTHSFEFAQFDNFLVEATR
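qHTS, 1536-well; 145M-Twi-hGALC-G270D cells (WT line also made) in DMEM/F12 + 10% FBS; compound incubation on live cells; HMU-β-gal 0.1 mM final, pH 5.2, NaTC; carbonate stop; fluorescence increase = enhanced residual activity.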
OvCa metastasis = blocks SKOV3ip1 adhesion and invasion in omental model. SKOV3ip1-GFP adhesion/invasion on 3D omental model, fluorescence. Potency, µM (titrated, usually from 45.8 µM), for the others: at the highest dose activity change, negative = inhibition, usual class: inhibitors. actives 0.1% (n = 46,000);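 further: plate controls were DMSO wells for no effect and tomatine positive control wells for full effect; nearly all actives have a fitted effect of over 65% in size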
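A 3D layer of primary human omental fibroblasts, mesothelial cells, fibronectin and collagen I, grown 48 hr, received SKOV3ip1-GFP cells in serum-free medium plus compounds at 0.36-46 umol/L. After 2 hr RT and 16 hr 37 C, fixed adherent GFP cells were counted; normalized to DMSO and tomatine.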
pS6 MEF inh = inhibitors of mTORC1 signaling in Tsc2-/- p53-/- MEF cells; Potency, µM (top dose mostly 38.3 µM), without a hit: top-dose activity change, negative = inhibition, actives largely listed as inhibitors; actives 0.78% (n = 44,000); Tsc2-/- p53-/- MEF, phospho-rpS6 immunofluorescence/PI, 24 h;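 further: plate controls were DMSO for no effect and rapamycin for full effect; nearly all actives have a fitted effect of over 50% in size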
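Plate MEFs (Tsc2-/-, p53-/-, empty vector) in DMEM/10% FBS; after 24 h add compound, incubate 24 h at 37 degree Celsius; fix in PFA/TX-100, block, stain phospho-rpS6 and 10 uM PI; scan at 488 nm; report % positive cells.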
PMP22 txn prim = modulates PMP22 transcription in S16 Schwann cells. S16 Pmp22-F2sN Schwann cells, FLuc/NLuc coincidence luminescence, 24 h. Potency, µM (titrated, usually from 57.5 µM), for inactives: at the highest dose activity change, negative = inhibition, usual class: inhibitors. actives 2% (n = 43,000). AID 1508649; active means clear falling dose curves in both reporters; inconclusive means both reporters move, but less clearly or upward; inactive means either reporter flat; the % is the NLuc reporter signal; further: on the % scale 0 is the no-effect control and ±100 the full control effect
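Transcriptional readout in edited S16(c9) cells: two luciferases reported from the Pmp22 locus, measured in turn after 24 h compound incubation.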
S16 viability = S16 Schwann cell cytotoxicity. S16 Pmp22-F2sN Schwann cells (luciferase reporters placed in the Pmp22 gene) viability, CellTiter-Glo, 24 h. Potency, µM (top dose mostly 57.5 µM), for inactives: top-dose activity change, negative = cytotoxicity, actives largely listed as cytotoxic. actives 0.48% (n = 43,000). AID 1508642; further: on the % scale 0 is the no-effect control and ±100 the full control effect; nearly all actives have a fitted effect of over 65% in size
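S16 Schwann cells carrying the Pmp22-F2sN reporter, seeded in 1536-well format, were exposed to library compounds for 24 h at 37C. Viability was read as CellTiter-Glo luminescence after 15 min at room temperature.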
* marks the source's active call; other numbers are inactive results; i = inactive; ? = inconclusive; · = no result shown; ! = not confirmed by another sample; [ ] = another dose, or the depositor's remark. Unless noted, the call rests on the fitted dose curve; in most records, active means well fitted curve in the direction sought with a large enough effect; inconclusive means small, poorly fitted or top-dose-only effect, or another doubt; inactive means no such curve, though single readings can be large; an effect the other way counts as inactive or inconclusive. Potency means the concentration at half of the fitted maximal effect.

SMILES	NTMT1 inhibitor	GALC G270D up	OvCa metastasis	pS6 MEF inh	PMP22 txn prim	S16 viability
c1cc(N[C@@H]2CCNC2)nc(-c2cnc3ccc(-c4cn[nH]c4)cn23)c1	?	·	3%	·	·	·
COC(=O)/C=C/C(=O)OC	3%	·	·	·	·	·
COc1ccc(Nc2cc(C(=O)NCc3ccccc3)c3ccccc3n2)c(OC)c1	-4%	i	5%	6%	?	24%
Cc1ccc(S(=O)(=O)Cc2ccc(C(=O)N3CCN(c4cccc(Cl)c4)CC3)o2)cc1	-1%	i	-10%	?	15µM*	-17%
COc1ccc(-c2c(NC(C)=O)sc3c2CCNC3)cc1	8%[57.5 µM]	·	·	·	·	·
FC(F)(F)c1ccccc1-c1nc2c(c(NCc3ccc(-c4cccnc4)cc3)n1)CCC2	13%	·	·	·	·	·
CC(Nc1nc(-c2ccccc2C(F)(F)F)nc2ccccc12)c1ccc(-c2ccccc2)cc1 (stereo not given)	3%	·	·	·	·	·
CCN(CC)c1cc(C)c2cc(NC(=O)/C=C/c3ccc(C)cc3)ccc2n1	9%	i	-20%	2%	-18%	22%
C/C1=C\CC[C@H](C)CCO[C@@H]2O[C@H](CO[C@@H]3OC[C@](O)(COC1=O)[C@H]3O)[C@@H](O)[C@H](O)[C@H]2O	-16%[29.8 µM]	·	·	·	·	·
Cn1c(=O)c2c(nc(NCc3ccccc3)n2Cc2ccccc2)n(C)c1=O	-5%	i	-7%	-7%	13µM*	?
O=C(CCS(=O)(=O)c1cc(Br)cc2c1N(C(=O)C1CC1)CC2)N1CCN(c2ccc(F)cc2)CC1	5%	i	16%	-12%	?	-25%
C[Se]CCC(N)C(=O)O (stereo not given)	16µM*!	·	?	·	·	·
Cn1nnnc1Sc1ncnc2scc(-c3ccc4c(c3)OCO4)c12	89µM*	·	·	·	·	·
CCCN(CCC)CCCNC(=O)C1CCN(c2nc3ccc(CC)cc3s2)CC1	?	i	?	16µM*	?	28µM*
Cc1ccc2occ(CC(=O)Nc3ccc(S(N)(=O)=O)cc3)c2c1	1%	i	-7%	-14%	5%	4%
CC(=O)Nc1ccc(NS(=O)(=O)c2cc(Br)cc3c2N(C(=O)C2CC2)CC3)cc1	2%	i	0%	-11%	-15%	4%
Cc1cc2c(s1)c1cnn(Cc3ccc(C)c(F)c3)c(=O)c1n2C	79µM*	·	·	·	·	·
O=C(NCCc1ccc2c(c1)OCO2)c1cc2sccc2[nH]1	-2%	·	·	·	·	·
CCN(CC)CCNC(=O)c1ccc2c(=O)n3nc(Nc4ccccc4OC)sc3nc2c1	?	i	i	0%	?	11%
CN(C)c1ccc(/C=C(\C#N)c2nc3ccccc3c(=O)[nH]2)cc1	35µM*	i	-9%	-18%	?	7%
CC(=O)N1CCN(c2ccc(OC[C@H]3CO[C@](Cn4ccnc4)(c4ccc(Cl)cc4Cl)O3)cc2)CC1	22µM*!	·	10%	·	·	·
Nc1ncnc2c1ncn2[C@@H]1O[C@H](CO)[C@@H](O)[C@H]1O	50µM*!	i	·	·	·	·
CC1(C)OC(=O)Nc2ccc(Br)cc21	13%[57.5 µM]	i	·	·	·	·
CC1=NN(c2ccc(C(=O)O)cc2)C(=O)/C1=C/c1ccc(-c2cc(C)c(C)cc2[N+](=O)[O-])o1	50µM*	·	·	·	·	·
OC[C@H]1O[C@@H](n2cnc3c(=S)nc[nH]c32)[C@H](O)[C@@H]1O	5.6µM*	i	·	·	·	·
SMILES	NTMT1 inhibitor	GALC G270D up	OvCa metastasis	pS6 MEF inh	PMP22 txn prim	S16 viability
Fc1cc(Nc2nc(-c3ccncc3)nc3ccccc23)ccc1N1CCNCC1	10µM*	·	·	·	·	·
CN(C)c1ccc(C(=C2C=CC(=[N+](C)C)C=C2)c2ccc(N(C)C)cc2)cc1	20µM*	i	?	·	·	·
CN1CCCN(C(=O)c2cccc(-c3ccc(/C=C4/C(=O)Nc5ccc(Cl)cc54)o3)c2)CC1	11µM*	·	·	·	·	·
CCOC(=O)c1c(NC(=O)c2ccccc2C)sc2c1CCCC2	89µM*	i	i	3%	1%	6%
CCc1ccc(S(=O)(=O)N(C(=O)c2ccncc2)c2ccc3oc(C)c(C(=O)OC)c3c2)cc1	17%	i	-4%	?	?	?
N#Cc1nc(Nc2cc(F)cc(F)c2)nc(NC2CCCC2)n1	-13%[57.5 µM]	·	·	·	·	·
CC(=O)O[C@H]1C[C@@]2(C)[C@@H](CC[C@H]3[C@@]4(C)C=CC(=O)[C@@H](C)[C@@H]4[C@H](OC(C)=O)C(=O)[C@@]32C)/C1=C(\CCC=C(C)C)C(=O)O	11%[29.8 µM]	·	·	·	·	·
CN(C)c1ccc(C(=C2C=CC(=[N+](C)C)C=C2)c2ccccc2)cc1	22µM*	i	·	·	·	·
COc1ccc(-c2nc3c(c(SCC(=O)Nc4cccc(O)c4)n2)Cc2c(CO)cnc(C)c2O3)cc1	45µM*	i	-5%	0%	?	?
CCOC(=O)c1cccc(NS(=O)(=O)c2ccc(-c3cnc(C4CC4)o3)cc2)c1	19%	i	i	-18%	11µM*	?
COCCOc1ccc2c(c1)ncn2-c1ccc2cccc(N3CCC(N)CC3)c2n1	35µM*!	·	5%	·	·	·
CCCS(=O)(=O)c1ncc(Cl)c(C(=O)N2CCN(c3ccc(OC)cc3)CC2)n1	3%	i	i	?	6µM*	5µM*
CCOC(=O)c1cnn(-c2ccc(C(=O)Nc3ccc(C(C)=O)cc3)cc2)c1N	5%	i	-12%	-8%	8%	1%
CC(C)(C)c1ccccc1Nc1nc(C#N)nc(NC2CCCC2)n1	19%	·	·	·	·	·
c1cncc(-c2ccc(CNc3nc(N4CCCC4)nc4ccccc34)cc2)c1	40µM*	·	·	·	·	·
CCOC(=O)Cc1c(C)nc2c(-c3ccc(OC)c(OC)c3)c(C)nn2c1C	-2%	i	-8%	7%	14µM*	?
O=C(Nc1ccc(N2CCC(N3CCCCC3)CC2)c(C(=O)O)c1)c1ccccc1	50µM*	i	?	1%	-5%	-1%
COc1cc(N2CCC(N3CCN(C)CC3)CC2)ccc1Nc1ncc(Cl)c(Nc2ccccc2S(=O)(=O)C(C)C)n1	25µM*!	·	-7%	·	·	·
C=C1CC2C3(C)C(O)CC(=O)C(C)(C)C3C(OC(C)=O)C(OC(C)=O)C2(C)C2C(=O)OC(C)(C(=O)OC)C(=O)C12C (stereo not given)	1%[29.8 µM]	·	·	·	·	·
